Results from PubChem BioAssay (NCATS).
“And” between values parts separate entries of the source, which are not always exact repeats. Identical values can stand only once. Records with an inconclusive call do not appear. The source made the active and inactive calls. Unless noted, the call rests on the fitted dose curve; in most records, active means well fitted curve in the direction sought with a large enough effect; inconclusive means small, poorly fitted or top-dose-only effect, or another doubt; inactive means no such curve, though single readings can be large; an effect the other way counts as inactive or inconclusive.

Key:
[1] = target: Guanine nucleotide-binding protein G(i) subunit alpha-1 (Homo sapiens) (UniProt P63096); test: qHTS Assay for Inhibitors of RGS12 GoLoco Motif Activity (Green Fluorophore) (AID 879);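 further: 0% = labeled peptide with Gαi1 and full inhibition = labeled peptide alone without protein; negative values mean loss of peptide binding seen as reduced polarization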
Guanine nucleotide-binding protein G(i) subunit alpha-1 (Homo sapiens), sequence (P63096 whole entry, looked up): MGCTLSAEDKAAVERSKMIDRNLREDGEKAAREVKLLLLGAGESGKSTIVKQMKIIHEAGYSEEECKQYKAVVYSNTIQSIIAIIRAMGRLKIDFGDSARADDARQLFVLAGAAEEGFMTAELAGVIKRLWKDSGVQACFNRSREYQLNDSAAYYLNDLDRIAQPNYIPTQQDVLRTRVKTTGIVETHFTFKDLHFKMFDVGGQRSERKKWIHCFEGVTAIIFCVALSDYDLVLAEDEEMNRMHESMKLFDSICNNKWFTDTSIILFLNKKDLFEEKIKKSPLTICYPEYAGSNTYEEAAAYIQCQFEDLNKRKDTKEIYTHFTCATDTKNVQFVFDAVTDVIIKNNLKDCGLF
How it was run: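 A drop in FITC polarization marked displacement of the FITC-tagged RGS12 GoLoco peptide (10 nM) from Gαi1 (50 nM). Compounds were incubated 10 min at room temperature in Tris pH 7.5 buffer containing 150 mM NaCl, 0.1 mM GDP and 0.05% NP40; unlabeled peptide titration served as control.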

[2] = target: Cytochrome P450 2C9 (Homo sapiens) (UniProt P11712); test: qHTS Assay for Inhibitors and Substrates of Cytochrome P450 2C9 (AID 883); further: nearly all actives have a fitted effect of over 60% in size; further: potency means the concentration at half of the fitted maximal effect
Cytochrome P450 2C9 (Homo sapiens), sequence (P11712 whole entry, looked up): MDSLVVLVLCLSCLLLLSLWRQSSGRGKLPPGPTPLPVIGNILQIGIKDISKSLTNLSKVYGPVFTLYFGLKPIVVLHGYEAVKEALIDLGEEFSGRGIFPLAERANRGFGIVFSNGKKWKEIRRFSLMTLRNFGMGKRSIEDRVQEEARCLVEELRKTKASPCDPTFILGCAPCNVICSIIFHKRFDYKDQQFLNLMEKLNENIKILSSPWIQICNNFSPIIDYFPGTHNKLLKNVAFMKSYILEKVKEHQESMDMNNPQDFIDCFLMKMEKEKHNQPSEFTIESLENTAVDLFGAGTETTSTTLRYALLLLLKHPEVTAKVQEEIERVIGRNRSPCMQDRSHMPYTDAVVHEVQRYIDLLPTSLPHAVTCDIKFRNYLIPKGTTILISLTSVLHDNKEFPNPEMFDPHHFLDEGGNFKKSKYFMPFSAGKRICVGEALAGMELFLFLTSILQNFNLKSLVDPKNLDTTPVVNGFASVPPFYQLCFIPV
How it was run: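 Human CYP2C9 (10nM) with Luciferin-H at 100uM (its KM) in 25mM KPO4; compound preincubated 10 min at 37C, then NADPH regeneration for 60 min at 37C. Luciferin read by luminescence after detection reagent; normalized to 57uM sulphaphenazole as full inhibition.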

[3] = target: Cytochrome P450 3A4 (Homo sapiens) (UniProt P08684); test: qHTS Assay for Activators of Cytochrome P450 3A4 (AID 885); further: nearly all actives have a fitted effect of over 65% in size
Cytochrome P450 3A4 (Homo sapiens), sequence (P08684 whole entry, looked up): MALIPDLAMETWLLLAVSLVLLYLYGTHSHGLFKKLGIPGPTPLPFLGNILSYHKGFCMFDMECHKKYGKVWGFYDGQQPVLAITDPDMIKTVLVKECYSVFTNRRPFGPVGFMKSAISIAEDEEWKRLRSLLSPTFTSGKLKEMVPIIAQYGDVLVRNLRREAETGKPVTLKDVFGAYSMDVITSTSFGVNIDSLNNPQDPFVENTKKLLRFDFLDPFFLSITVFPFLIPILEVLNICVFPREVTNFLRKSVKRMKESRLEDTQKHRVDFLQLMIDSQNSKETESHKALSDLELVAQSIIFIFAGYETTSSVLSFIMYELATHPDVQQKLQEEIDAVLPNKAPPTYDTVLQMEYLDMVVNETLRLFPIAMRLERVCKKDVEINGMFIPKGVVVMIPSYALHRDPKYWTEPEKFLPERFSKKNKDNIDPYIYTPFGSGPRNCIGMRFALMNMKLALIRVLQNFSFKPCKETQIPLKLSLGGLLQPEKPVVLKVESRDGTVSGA
How it was run: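 Using 20nM recombinant human CYP3A4 in potassium phosphate (200mM), substrate Luciferin-PPXE at 25uM, luminescent luciferin detection followed a 60-min RT NADPH reaction; data scaled to 57 uM ketoconazole.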

[4] = target: Cytochrome P450 2C19 (Homo sapiens) (UniProt P33261); test: qHTS Assay for Inhibitors and Substrates of Cytochrome P450 2C19 (AID 899); further: nearly all actives have a fitted effect of over 60% in size; further: potency means the concentration at half of the fitted maximal effect
Cytochrome P450 2C19 (Homo sapiens), sequence (P33261 whole entry, looked up): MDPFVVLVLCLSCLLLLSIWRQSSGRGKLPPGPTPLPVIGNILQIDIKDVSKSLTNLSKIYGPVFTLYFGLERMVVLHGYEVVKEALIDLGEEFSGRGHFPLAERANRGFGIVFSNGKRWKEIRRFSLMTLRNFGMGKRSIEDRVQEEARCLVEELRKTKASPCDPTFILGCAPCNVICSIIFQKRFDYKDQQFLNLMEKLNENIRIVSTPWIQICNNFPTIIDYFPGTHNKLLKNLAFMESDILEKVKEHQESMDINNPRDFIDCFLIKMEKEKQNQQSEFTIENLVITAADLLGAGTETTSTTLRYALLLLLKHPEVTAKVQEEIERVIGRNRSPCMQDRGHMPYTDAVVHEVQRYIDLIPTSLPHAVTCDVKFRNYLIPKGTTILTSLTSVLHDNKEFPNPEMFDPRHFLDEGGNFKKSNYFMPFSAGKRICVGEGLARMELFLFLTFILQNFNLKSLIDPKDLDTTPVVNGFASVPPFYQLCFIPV
How it was run: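 5 nM human CYP2C19 with 10uM Luciferin-H EGE (at KM) in 50mM KPO4, compound preincubated 10 min at 37C, then NADPH regeneration for 60 min at 37C. Luciferin read by luminescence after detection reagent; normalized to 57uM ketoconazole as full inhibition.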

[5] = qHTS Assay for Identification of Small Molecule Antagonists for Thrombopoietin (TPO) Signaling Pathway (AID 918); settings: TPO-dependent cell signaling reporter, antagonist mode; further: potency means the concentration at half of the fitted maximal effect; nearly all actives have a fitted effect of over 60% in size
How it was run: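 Antagonist mode at EC50 TPO (26 pM) in IL-3-free medium; murine Ba/F3 cells with human TPO receptor and GPIIb-promoter luciferase, 24 hrs at 37 C before luminescent detection.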

[6] = Confirmation and Secondary Assay for Modulators of Hemoglobin Beta Chain Splicing at IVS2 705 locus (AID 930);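 further: HeLa cells stably expressing the EGFP-705 splicing reporter; GFP fluorescence per well restored by corrected splicing of the IVS2-705 intron in EGFP; % of control where 0% means no effect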
How it was run: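 Fluorescence gain (488 nm laser, 500-520 nm PMT) reflects restored correct splicing of a mutant IVS2-705 intron inside EGFP in stably transfected HeLa cells after 2-day compound treatment.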

[7] = target: Pyruvate kinase (Leishmania mexicana) (UniProt Q27686); test: qHTS Validation Assay for Inhibitors of Leishmania Mexicana Pyruvate Kinase (AID 945); further: potency means the concentration at half of the fitted maximal effect
Pyruvate kinase (Leishmania mexicana), sequence (Q27686 2-499 E452W): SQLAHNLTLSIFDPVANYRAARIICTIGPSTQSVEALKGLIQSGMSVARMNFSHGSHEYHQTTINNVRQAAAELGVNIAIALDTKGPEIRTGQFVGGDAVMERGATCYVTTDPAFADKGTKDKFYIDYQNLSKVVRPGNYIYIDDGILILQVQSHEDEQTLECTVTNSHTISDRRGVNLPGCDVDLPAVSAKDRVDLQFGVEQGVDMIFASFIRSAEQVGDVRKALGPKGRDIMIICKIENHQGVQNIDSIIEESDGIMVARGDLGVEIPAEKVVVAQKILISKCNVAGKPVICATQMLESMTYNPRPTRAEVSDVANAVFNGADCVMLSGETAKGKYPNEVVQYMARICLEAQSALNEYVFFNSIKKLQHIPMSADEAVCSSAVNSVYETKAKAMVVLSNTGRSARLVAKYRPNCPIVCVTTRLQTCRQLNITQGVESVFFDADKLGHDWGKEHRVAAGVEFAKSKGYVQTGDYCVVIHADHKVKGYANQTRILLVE
How it was run: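 Compounds are tested as eight-point concentration series. Reactions contain 0.2 nM LmPYK E451W, 0.5 mM PEP, 0.1 mM ADP, 7 mM MgCl2 and 50 mM KCl at pH 7.2, run 1 h at room temperature, then read by PKLight luminescence.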

[8] = Cellular Toxicity (caspase-3) H-4-II-E (AID 663);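 further: cells exposed to compound for 16 hr before readout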
How it was run: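 H-4-II-E rat hepatoma, 1500 cells/well, 5 hr settle at 37 °C; compound 16 hr, 37 °C, complete medium; Caspase-Glo 3/7, 20 min RT; luminescence. DMSO = 0%, 100 uM tamoxifen = 100%; Hill-equation AC50.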

[9] = Cellular Toxicity (caspase-3) Hek293 (AID 664); settings: HEK293 caspase-3 activation; caspase-3 activation: at 92.2 µM (top of the series), DMSO = 0%, 100 µM tamoxifen = 100%;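 further: cells exposed to compound for 16 h at 37 °C before readout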; further: potency means the concentration at half of the fitted maximal effect
How it was run: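 Apoptosis readout: Caspase-Glo 3/7 signal in human HEK293 cells following 16-hour compound incubation. Responses scaled between DMSO baseline and 100 uM tamoxifen.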

[10] = Cellular Toxicity (caspase-3) N2a (AID 665);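 further: compound exposure lasted 16 h at 37 °C before readout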
How it was run: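 Concentration-response qHTS: compound-induced caspase-3/7 luminescence in N2a cells (16 h, 37 °C), relative to DMSO and 10 uM staurosporine controls; AC50 obtained using the standard Hill equation.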

[11] = Cellular Toxicity (caspase-3) NIH 3T3 (AID 666);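 further: caspase signal read after 16 h compound exposure; 0% = DMSO basal and 100% = 100 µM tamoxifen stimulation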
How it was run: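 Activity: caspase-3/7 induction, NIH 3T3 cells, 16 hr treatment at 37°C, luminescent Caspase-Glo detection; AC50 via Hill equation.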

[12] = Cellular Toxicity (caspase-3) Renal Proximal Tubule (AID 667);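 further: cells exposed to compound for 16 hours at 37 °C before detection; 0% = DMSO basal and 100% = 10 µM staurosporine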
How it was run: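 In qHTS format, rat primary proximal tubule cells seeded at 1000 per well are exposed to compounds for 16 hours at 37 °C. An increase in Caspase-Glo 3/7 luminescence indicates caspase activation.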

[13] = target: Cytochrome P450 3A4 (Homo sapiens) (UniProt P08684); test: qHTS Assay for Inhibitors and Substrates of Cytochrome P450 3A4 (AID 884); further: on the % scale 0 is the no-effect control and ±100 the full control effect; nearly all actives have a fitted effect of over 50% in size
How it was run: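 Luminescent readout of luciferin produced by CYP3A4 (20 nM) dealkylation of Luciferin-PPXE, 25 uM (its KM). NADPH-driven reaction ran 60 min at RT after 10 min compound preincubation; data scaled to 57 uM ketoconazole as 100% inhibition.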

[14] = Cell Viability - LYMP2-001 (AID 921);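 further: cells exposed to compound for 24 h at 37 °C; 0% = DMSO only and full inhibition = tetraoctylammonium bromide control wells; nearly all actives have a fitted effect of over 70% in size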
How it was run: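 qHTS, 1536-well; lymphoblastoid cells, 24 hr compound, 37 C; ATP by CellTiter-Glo, 30 min RT; luminescence; Hill-fit AC50.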

[15] = Confirmation and Secondary Assay for Modulators of Hemoglobin Beta Chain Splicing at IVS2 654 locus (AID 910);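 further: HeLa cells stably carrying EGFP split by mutant beta-globin IVS2-654 intron; % of control where 0% means no effect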
How it was run: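 HeLa cells stably expressing EGFP interrupted by β-globin IVS2-654 intron, seeded overnight in Opti-MEM/2% FCS, then treated 2 days at 37 °C. Restored splicing read as total peak GFP intensity per well by laser scanning cytometry (488 nm excitation, 500–520 nm emission); 500 nM antisense PNA as control.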

[16] = qHTS Assay for Identification of Small Molecule Agonists for Thrombopoietin (TPO) Signaling Pathway (AID 917); further: potency means the concentration at half of the fitted maximal effect
How it was run: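 Quantitative HTS for pathway activators: compounds were pin-transferred onto IL-3-starved Ba/F3 cells expressing human TPO receptor, TPO was added at its EC50 (26 pM final), and after 24 hrs at 37 C reporter luciferase was measured.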

[17] = qHTS Assay for Identification of Small Molecule Antagonists for NFkB Signaling Pathway (AID 895; active means well fitted inhibition curve with a large enough effect in the signal ratio, with a control signal flat, not every such curve was filed as active; the % refers to the signal ratio; further: on the % scale 0 is the no-effect control and ±100 the full control effect)
How it was run: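 ME-180 NFkB-bla cells (beta-lactamase under NFkB response element), plated overnight, treated with compound then 10 pM TNF alpha (about EC50) for 5 hrs at 37 C. LiveBLAzer FRET read at 460/530 nm emission, 405 nm excitation.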

[18] = target: Muscarinic acetylcholine receptor M1 (Rattus norvegicus) (UniProt P08482); test: qHTS Assay for Antagonists of Acetylcholine Muscarinic M1 Receptor: Measurement of IP-One Response (AID 944); further: nearly all actives have a fitted effect of over 75% in size
Muscarinic acetylcholine receptor M1 (Rattus norvegicus), sequence (P08482 whole entry, looked up): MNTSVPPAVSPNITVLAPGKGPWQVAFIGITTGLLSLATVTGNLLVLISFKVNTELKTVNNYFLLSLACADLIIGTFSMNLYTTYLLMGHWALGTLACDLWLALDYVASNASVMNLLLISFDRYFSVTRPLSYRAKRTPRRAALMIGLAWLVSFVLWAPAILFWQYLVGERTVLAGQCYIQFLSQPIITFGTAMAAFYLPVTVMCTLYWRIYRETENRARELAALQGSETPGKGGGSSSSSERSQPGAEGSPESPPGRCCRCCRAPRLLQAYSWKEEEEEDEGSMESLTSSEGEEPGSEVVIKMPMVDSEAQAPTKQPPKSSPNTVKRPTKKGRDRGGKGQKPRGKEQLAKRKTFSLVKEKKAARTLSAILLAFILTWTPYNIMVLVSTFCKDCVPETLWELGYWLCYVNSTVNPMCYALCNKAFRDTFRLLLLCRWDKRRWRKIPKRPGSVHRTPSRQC
How it was run: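 Antagonism was measured as loss of carbachol-driven (EC80) IP1 accumulation in CHO cells carrying rat M1, using a homogeneous IP-One TR-FRET kit read at 620 and 665 nm.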

[19] = target: Muscarinic acetylcholine receptor M1 (Rattus norvegicus) (UniProt P08482); test: qHTS Assay for Antagonists of Acetylcholine Muscarinic M1 Receptor: Kinetic Measurement of Intracellular Calcium Response (AID 943);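 further: Fluo-4 calcium signal as peak divided by basal fluorescence over 4 min; nearly all actives have a fitted effect of over 75% in size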
How it was run: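 Quantitative HTS in CHO-M1 (rat receptor) cells: 10 min compound exposure ahead of 100 nM carbachol, Fluo-4 fluorescence followed 4 min, value expressed as peak-to-basal ratio.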

Clc1ccccc1C(c1ccccc1)(c1ccccc1)n1ccnc1
active: Potency [2] 1 µM and 316 nM | Potency [4] 10 µM | Potency [5] 12.6 µM
inactive: Potency [1] | Potency [3] | outcome [6] | Potency [7]

O=c1[nH]cc(F)c(=O)[nH]1
inactive: outcome [8] | Potency [9] | outcome [10] | outcome [11] | outcome [12] | Potency [1] | Potency [2] | outcome [13] | Potency [4] | outcome [14] | outcome [6] | Potency [7]

CC(C)C(=O)Nc1ccc([N+](=O)[O-])c(C(F)(F)F)c1
inactive: outcome [8] | Potency [9] | outcome [10] | outcome [11] | outcome [12] | Potency [1] | Potency [3] | Potency [15] | Potency [16] | outcome [14] | outcome [6] | Potency [7]

NC(=O)OCC(COC(N)=O)c1ccccc1
inactive: Potency [1] | Potency [2] | Potency [17] | Potency [4] | Potency [16] | Potency [18] | Potency [7]

COC(=O)Nc1nc2ccc(C(=O)c3cccs3)cc2[nH]1
inactive: Potency [1] | Potency [2] | outcome [13] | Potency [4] | Potency [15] | outcome [6] | Potency [7]

N[C@@H](Cc1c[nH]c2ccc(O)cc12)C(=O)O
inactive: outcome [8] | Potency [9] | outcome [10] | outcome [11] | outcome [12] | Potency [1] | Potency [2] | Potency [3] | Potency [4] | Potency [16] | outcome [14] | Potency [18] | Potency [7]

Nc1c2c(nc3ccccc13)CCCC2
inactive: outcome [8] | Potency [9] | outcome [10] | outcome [11] | outcome [12] | Potency [1] | Potency [3] | Potency [15] | Potency [16] | outcome [14] | outcome [6] | Potency [7]

Clc1ccc(C(c2ccccc2Cl)C(Cl)Cl)cc1 (centres undefined)
active: caspase-3 activation [9] 133%
inactive: outcome [11] | outcome [12] | Potency [1] | Potency [16] | outcome [14] | outcome [6] | Potency [7]

COc1cc2c(c(OC)c1OC)-c1ccc(OC)c(=O)cc1[C@@H](NC(C)=O)CC2
inactive: outcome [8] | Potency [9] | outcome [10] | outcome [11] | outcome [12] | Potency [1] | Potency [17] | Potency [18] | Potency [7]

NCCS(=O)(=O)O
inactive: outcome [8] | Potency [9] | outcome [10] | outcome [11] | outcome [12] | Potency [1] | Potency [16] | outcome [14] | Potency [19] | Potency [18] | Potency [7]

Cc1cn([C@H]2C=C[C@@H](CO)O2)c(=O)[nH]c1=O
inactive: outcome [8] | Potency [9] | outcome [10] | outcome [11] | outcome [12] | Potency [1] | outcome [13] | Potency [16] | outcome [14] | Potency [7]

Nc1ccn([C@H]2CC[C@@H](CO)O2)c(=O)n1
inactive: outcome [8] | Potency [9] | outcome [10] | outcome [11] | outcome [12] | Potency [1] | outcome [13] | Potency [16] | outcome [14] | outcome [6] | Potency [19] | Potency [18] | Potency [7]

CC(C)NCC(O)c1ccc(O)c(O)c1 (centres undefined)
inactive: outcome [8] | Potency [9] | outcome [10] | outcome [11] | outcome [12] | outcome [14] | outcome [6]

O=C(Nc1ccc([N+](=O)[O-])cc1Cl)c1cc(Cl)ccc1O
active: Potency [2] 631 nM | Potency [16] 0.1 µM | Potency [7] 2.51 µM
inactive: Potency [1] | Potency [3] | outcome [6]

CC(COc1ccccc1)N(CCCl)Cc1ccccc1 (centres undefined)
active: Potency [9] 31.6 µM
inactive: outcome [8] | outcome [11] | Potency [3] | outcome [6]
